Measured potencies and affinities stand elsewhere.

Protein translocase subunit SecA (Escherichia coli (strain K12)), sequence (P10408 whole entry): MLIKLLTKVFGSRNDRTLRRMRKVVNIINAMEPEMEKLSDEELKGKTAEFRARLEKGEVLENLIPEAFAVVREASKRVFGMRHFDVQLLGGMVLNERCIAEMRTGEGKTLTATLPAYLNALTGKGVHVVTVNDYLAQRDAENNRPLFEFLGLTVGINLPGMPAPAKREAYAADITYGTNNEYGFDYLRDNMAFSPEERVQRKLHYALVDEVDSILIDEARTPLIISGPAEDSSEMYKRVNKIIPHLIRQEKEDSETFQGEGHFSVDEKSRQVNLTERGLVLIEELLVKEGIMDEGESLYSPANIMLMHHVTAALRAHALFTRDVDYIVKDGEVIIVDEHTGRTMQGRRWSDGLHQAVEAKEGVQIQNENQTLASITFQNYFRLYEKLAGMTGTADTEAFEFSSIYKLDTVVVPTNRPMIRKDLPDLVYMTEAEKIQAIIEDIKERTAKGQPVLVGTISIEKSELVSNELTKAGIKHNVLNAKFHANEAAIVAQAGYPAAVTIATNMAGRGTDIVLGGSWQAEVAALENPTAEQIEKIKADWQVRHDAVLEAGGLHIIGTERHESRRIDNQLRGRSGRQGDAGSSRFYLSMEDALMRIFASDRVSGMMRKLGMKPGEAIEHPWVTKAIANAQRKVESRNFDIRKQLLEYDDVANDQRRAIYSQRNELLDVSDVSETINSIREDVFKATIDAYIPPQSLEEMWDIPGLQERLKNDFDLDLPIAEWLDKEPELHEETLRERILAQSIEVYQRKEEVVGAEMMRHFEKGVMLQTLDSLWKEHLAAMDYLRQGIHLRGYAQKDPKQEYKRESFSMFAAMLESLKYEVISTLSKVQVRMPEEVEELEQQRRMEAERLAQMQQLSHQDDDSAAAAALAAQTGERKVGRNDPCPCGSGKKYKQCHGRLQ

One test has as its target Protein translocase subunit SecA (Escherichia coli (strain K12)) (UniProt P10408). Kind of test: Assay to Identify E. coli SecA ATPase Inhibitors. In kind it is functional. Details: scale not given: direction of the effect not stated beside the values. The following applies: 30 µM.
For the compound `Cc1nc(CO[C@@H]2CN(Cc3cnn(C)c3)[C@@H]3COC[C@@H]32)cs1`, the Percent Effect is -0.847%.

`CC(=O)N1CCN(Cc2csc(-c3cnn(C)c3)n2)CC1`: the Percent Effect is -5.28%.

As to `CC1CN(CC(=O)Nc2nncs2)CCN1c1nccs1` (stereo not drawn), the Percent Effect worked out at 1.26%.

On to `CC(OCC1CC1)C(=O)N1CCCN(Cc2cnn(C)c2)CC1` (stereo not drawn), for which the Percent Effect came out at 1.55%.

Regarding `O=S(=O)(CCNCc1cccc2c1OCCO2)N1CCOCC1`, the Percent Effect was found to be 0.589%.

Turning to `Cc1ccccc1[C@@H]1CN(C(=O)c2ccc3[nH]nnc3c2)C[C@H]1C(=O)O`, the Percent Effect is -4.25%.

Regarding `CC1CCN(C(CNC(=O)CCn2cccn2)c2cccs2)CC1` (stereo not drawn), the Percent Effect was -0.447%.

Take `Cc1ccc(NC2CCN(C(=O)COCC(F)(F)F)CC2)nn1`: the Percent Effect is -6.28%.

Take `Cn1cc(CN2CCCC3(CCN(c4nncs4)C3)C2)cn1` (stereo not drawn): the Percent Effect is -9.67%.

Turning to `Cc1nc(Cn2nc(C3CCNCC3)n(Cc3ccccc3)c2=O)no1`, the Percent Effect is -0.936%.

With `CC(C)(C)c1cnc(CN2CCC(c3ccnn3CCO)CC2)o1`, the Percent Effect is -2.61%.

Take `Cc1nc(COC[C@@H]2CC[C@H]3[C@H](CCN3c3ncccn3)O2)cs1`: the Percent Effect was -0.526%.

Regarding `CC(=O)N(Cc1ncc(C)o1)C1CCN(Cc2noc(C)n2)C1` (stereo not drawn), the Percent Effect was -3.16%.

As for `Cc1cc(CN(C)C2CCCN(Cc3noc(C4CC4)n3)C2)no1` (stereo not drawn), the Percent Effect was -2.13%.

For the compound `COCC1CN(C(=O)C2=CCCCC2)Cc2cnn(CC3CC3)c21` (stereo not drawn), the Percent Effect was -1.86%.

As for `CC(=O)N1CCCN(C(=O)NCCc2ccc(Cl)s2)CC1`, the Percent Effect was -2.98%.

With `CCc1nnc(CN(C)c2nc(C3CCCC3)nc3c2cnn3C)o1`, the Percent Effect is -4.33%.

Take `COc1ccc(-c2cc(C3CCCCCN3S(=O)(=O)N(C)C)on2)cc1` (stereo not drawn): the Percent Effect is -2.23%.

For `O=C(N[C@@H]1CN(Cc2ccccc2)C[C@@H]2CCCO[C@@H]21)C1CC1`, the Percent Effect was found to be 3.31%.

For the compound `CS(=O)(=O)NCCCNC(=O)c1cccnc1O`, the Percent Effect was -3.07%.

Turning to `Fc1ccc(CNCC2OCCc3cn(CC4CC4)nc32)cc1` (stereo not drawn), the Percent Effect was -3.44%.

For the compound `O=C(c1cccnc1-n1cncn1)N1CCN(CC2CC2)CC1`, the Percent Effect was -2.35%.

On to `COc1ccccc1OC1(C(=O)O)CCN(c2nccnc2C)CC1`, for which the Percent Effect was -2.61%.

As to `Cc1csc(CNC(=O)NCCc2ccc3c(c2)OCCO3)n1`, the Percent Effect was -5.64%.

As for `CCOCC(O)CN1CCN(C(=O)CC(C)(C)C)CC1` (stereo not drawn), the Percent Effect was -3.75%.

Consider `CN1C(=O)C(c2cccnc2)CC12CCN(C(=O)c1cccn1C)CC2` (stereo not drawn), for which the Percent Effect was -1.55%.

In the case of `Cc1ccc(S(=O)(=O)N2C[C@H]3C[C@H](NC(=O)c4ccn(C)n4)[C@H]3C2)cc1`, the Percent Effect is -7.65%.

As for `CN(Cc1ccc(F)cc1)C(=O)NCc1nnc2n1CCCCC2`, the Percent Effect was -8.45%.

Take `O=C(Nc1cc(C(F)(F)F)c[nH]c1=O)N1CCCSCC1`: the Percent Effect was -5.05%.

In the case of `c1cc(CN2CCN(Cc3cscn3)CC2)cs1`, the Percent Effect was -1.31%.

Take `Cc1noc([C@@H]2C[C@H]3OCC[C@H]3N(S(=O)(=O)c3cccnc3)C2)n1`: the Percent Effect was -2.85%.

Consider `CCn1cnnc1C1CCN(C(=O)c2ccccc2OC)CC1`, for which the Percent Effect is -2.76%.

Regarding `O=C(c1ccccc1-c1ccccc1)N1CCOC2(CNCCOC2)C1` (stereo not drawn), the Percent Effect was -2.01%.

On to `COc1ccc(C(=O)N(C)Cc2cccc(C#N)c2)c(OC)c1OC`, for which the Percent Effect was -2.52%.

Regarding `CNC(=O)[C@@]12CCCN(c3ncccn3)[C@@H]1CN(C(=O)NC(C)C)C2`, the Percent Effect was -0.175%.

As for `O=C1CC(NCc2ccncc2)CN1Cc1cccc(F)c1` (stereo not drawn), the Percent Effect is -3.06%.

For the compound `CS(=O)(=O)NC[C@@H]1OC[C@H]2CN(C(=O)c3ccc[nH]3)CC[C@H]21`, the Percent Effect was -1.96%.

Turning to `Cc1nccn1C1CCCN(C(=O)c2cc3ccccc3[nH]2)C1` (stereo not drawn), the Percent Effect is -6.7%.

For `CS(=O)(=O)N1CCC(O)(Cn2c(C3CC3)nc3ccccc3c2=O)CC1`, the Percent Effect was -6.42%.

The target in a further test is T1, Ubiquitin-activating enzyme e1, putative (Leishmania donovani (strain BPK282A1)) (UniProt E9BSI1).
T1 sequence (whole entry): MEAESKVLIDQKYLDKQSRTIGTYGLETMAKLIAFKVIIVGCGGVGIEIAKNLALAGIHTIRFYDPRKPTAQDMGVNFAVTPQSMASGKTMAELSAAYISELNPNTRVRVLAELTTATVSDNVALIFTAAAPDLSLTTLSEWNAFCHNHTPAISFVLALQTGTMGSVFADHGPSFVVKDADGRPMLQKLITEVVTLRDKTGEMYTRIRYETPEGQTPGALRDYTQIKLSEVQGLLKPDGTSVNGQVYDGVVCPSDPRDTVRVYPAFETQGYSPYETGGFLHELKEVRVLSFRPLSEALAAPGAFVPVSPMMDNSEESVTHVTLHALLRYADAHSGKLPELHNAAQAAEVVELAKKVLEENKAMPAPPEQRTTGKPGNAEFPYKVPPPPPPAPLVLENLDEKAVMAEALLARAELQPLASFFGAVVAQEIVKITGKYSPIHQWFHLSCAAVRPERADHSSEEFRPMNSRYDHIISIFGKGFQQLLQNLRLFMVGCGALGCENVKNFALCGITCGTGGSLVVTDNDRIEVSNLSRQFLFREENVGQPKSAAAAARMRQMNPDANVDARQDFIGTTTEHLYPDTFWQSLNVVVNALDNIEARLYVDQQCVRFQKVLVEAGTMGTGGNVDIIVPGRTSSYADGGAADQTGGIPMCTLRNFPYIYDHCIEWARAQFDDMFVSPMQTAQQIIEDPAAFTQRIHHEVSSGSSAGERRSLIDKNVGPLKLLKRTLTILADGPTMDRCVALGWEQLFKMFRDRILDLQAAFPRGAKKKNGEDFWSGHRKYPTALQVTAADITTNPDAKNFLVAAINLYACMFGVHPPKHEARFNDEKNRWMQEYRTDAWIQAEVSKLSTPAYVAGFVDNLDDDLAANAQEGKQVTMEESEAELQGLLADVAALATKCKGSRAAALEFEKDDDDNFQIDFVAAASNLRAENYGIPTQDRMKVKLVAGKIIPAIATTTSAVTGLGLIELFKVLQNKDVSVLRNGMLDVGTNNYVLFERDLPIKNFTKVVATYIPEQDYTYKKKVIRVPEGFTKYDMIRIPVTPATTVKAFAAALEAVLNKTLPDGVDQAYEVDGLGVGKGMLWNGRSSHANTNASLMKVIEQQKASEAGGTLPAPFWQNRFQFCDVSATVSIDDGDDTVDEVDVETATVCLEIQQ
As to the kind of experiment: Leishmania donovani Ubiquitin Activating Enzyme (LdE1). The test is classed as functional. Details: scale not given: direction of the effect not stated beside the values. As to conditions: 30 µM.
On to `Cc1nc(CO[C@@H]2CN(Cc3cnn(C)c3)[C@@H]3COC[C@@H]32)cs1`, for which the Percent Effect amounted to 13.7%.

Take `CC(=O)N1CCN(Cc2csc(-c3cnn(C)c3)n2)CC1`: the Percent Effect amounted to 7.89%.

On to `CC1CN(CC(=O)Nc2nncs2)CCN1c1nccs1` (stereo not drawn), for which the Percent Effect was 8.11%.

As for `CC(OCC1CC1)C(=O)N1CCCN(Cc2cnn(C)c2)CC1` (stereo not drawn), the Percent Effect turned out to be 31.6%.

For the compound `O=S(=O)(CCNCc1cccc2c1OCCO2)N1CCOCC1`, the Percent Effect came to 10.8%.

With `Cc1ccccc1[C@@H]1CN(C(=O)c2ccc3[nH]nnc3c2)C[C@H]1C(=O)O`, the Percent Effect was -11%.

Regarding `CC1CCN(C(CNC(=O)CCn2cccn2)c2cccs2)CC1` (stereo not drawn), the Percent Effect turned out to be 13.3%.

Take `Cc1ccc(NC2CCN(C(=O)COCC(F)(F)F)CC2)nn1`: the Percent Effect is 6.33%.

As for `Cn1cc(CN2CCCC3(CCN(c4nncs4)C3)C2)cn1` (stereo not drawn), the Percent Effect turned out to be 2.7%.

As for `Cc1nc(Cn2nc(C3CCNCC3)n(Cc3ccccc3)c2=O)no1`, the Percent Effect came out at 5.41%.

As for `CC(C)(C)c1cnc(CN2CCC(c3ccnn3CCO)CC2)o1`, the Percent Effect stood at 2.53%.

On to `Cc1nc(COC[C@@H]2CC[C@H]3[C@H](CCN3c3ncccn3)O2)cs1`, for which the Percent Effect amounted to 0%.

Regarding `CC(=O)N(Cc1ncc(C)o1)C1CCN(Cc2noc(C)n2)C1` (stereo not drawn), the Percent Effect was 26%.

In the case of `Cc1cc(CN(C)C2CCCN(Cc3noc(C4CC4)n3)C2)no1` (stereo not drawn), the Percent Effect was found to be 15.8%.

For the compound `COCC1CN(C(=O)C2=CCCCC2)Cc2cnn(CC3CC3)c21` (stereo not drawn), the Percent Effect turned out to be 13%.

Take `CC(=O)N1CCCN(C(=O)NCCc2ccc(Cl)s2)CC1`: the Percent Effect is -1.27%.

As to `CCc1nnc(CN(C)c2nc(C3CCCC3)nc3c2cnn3C)o1`, the Percent Effect was determined as 4.17%.

As for `COc1ccc(-c2cc(C3CCCCCN3S(=O)(=O)N(C)C)on2)cc1` (stereo not drawn), the Percent Effect was -14.9%.

For `O=C(N[C@@H]1CN(Cc2ccccc2)C[C@@H]2CCCO[C@@H]21)C1CC1`, the Percent Effect was 10.7%.

Consider `CS(=O)(=O)NCCCNC(=O)c1cccnc1O`, for which the Percent Effect turned out to be 0%.

As for `Fc1ccc(CNCC2OCCc3cn(CC4CC4)nc32)cc1` (stereo not drawn), the Percent Effect worked out at 0%.

Consider `O=C(c1cccnc1-n1cncn1)N1CCN(CC2CC2)CC1`, for which the Percent Effect was 16.2%.

Consider `COc1ccccc1OC1(C(=O)O)CCN(c2nccnc2C)CC1`, for which the Percent Effect is 5.48%.

As for `Cc1csc(CNC(=O)NCCc2ccc3c(c2)OCCO3)n1`, the Percent Effect was 13%.

For `CCOCC(O)CN1CCN(C(=O)CC(C)(C)C)CC1` (stereo not drawn), the Percent Effect was -2.7%.

For the compound `CN1C(=O)C(c2cccnc2)CC12CCN(C(=O)c1cccn1C)CC2` (stereo not drawn), the Percent Effect stood at 0%.

Take `Cc1ccc(S(=O)(=O)N2C[C@H]3C[C@H](NC(=O)c4ccn(C)n4)[C@H]3C2)cc1`: the Percent Effect was found to be 17.6%.

Consider `CN(Cc1ccc(F)cc1)C(=O)NCc1nnc2n1CCCCC2`, for which the Percent Effect was 12.7%.

On to `O=C(Nc1cc(C(F)(F)F)c[nH]c1=O)N1CCCSCC1`, for which the Percent Effect turned out to be 7.79%.

Regarding `c1cc(CN2CCN(Cc3cscn3)CC2)cs1`, the Percent Effect was 10.4%.

Consider `Cc1noc([C@@H]2C[C@H]3OCC[C@H]3N(S(=O)(=O)c3cccnc3)C2)n1`, for which the Percent Effect was 11%.

As to `CCn1cnnc1C1CCN(C(=O)c2ccccc2OC)CC1`, the Percent Effect was determined as 7.79%.

`O=C(c1ccccc1-c1ccccc1)N1CCOC2(CNCCOC2)C1` (stereo not drawn): the Percent Effect worked out at 8.11%.

On to `COc1ccc(C(=O)N(C)Cc2cccc(C#N)c2)c(OC)c1OC`, for which the Percent Effect stood at 8.11%.

Regarding `CNC(=O)[C@@]12CCCN(c3ncccn3)[C@@H]1CN(C(=O)NC(C)C)C2`, the Percent Effect was found to be 20.8%.

Consider `O=C1CC(NCc2ccncc2)CN1Cc1cccc(F)c1` (stereo not drawn), for which the Percent Effect was -2.7%.

Consider `CS(=O)(=O)NC[C@@H]1OC[C@H]2CN(C(=O)c3ccc[nH]3)CC[C@H]21`, for which the Percent Effect was -187%.

For the compound `Cc1nccn1C1CCCN(C(=O)c2cc3ccccc3[nH]2)C1` (stereo not drawn), the Percent Effect was 2.53%.

On to `CS(=O)(=O)N1CCC(O)(Cn2c(C3CC3)nc3ccccc3c2=O)CC1`, for which the Percent Effect came to 1.35%.

The record behind these values is ChEMBL document CHEMBL3988442, “University of Dundee, Small-Polar-MMV Screening Library” (2021).
